{"source": "PubChem BioAssay"}
{"molecular_target": "Epidermal growth factor receptor (Homo sapiens) (UniProt P00533)", "sequence (P00533 whole entry, looked up)": "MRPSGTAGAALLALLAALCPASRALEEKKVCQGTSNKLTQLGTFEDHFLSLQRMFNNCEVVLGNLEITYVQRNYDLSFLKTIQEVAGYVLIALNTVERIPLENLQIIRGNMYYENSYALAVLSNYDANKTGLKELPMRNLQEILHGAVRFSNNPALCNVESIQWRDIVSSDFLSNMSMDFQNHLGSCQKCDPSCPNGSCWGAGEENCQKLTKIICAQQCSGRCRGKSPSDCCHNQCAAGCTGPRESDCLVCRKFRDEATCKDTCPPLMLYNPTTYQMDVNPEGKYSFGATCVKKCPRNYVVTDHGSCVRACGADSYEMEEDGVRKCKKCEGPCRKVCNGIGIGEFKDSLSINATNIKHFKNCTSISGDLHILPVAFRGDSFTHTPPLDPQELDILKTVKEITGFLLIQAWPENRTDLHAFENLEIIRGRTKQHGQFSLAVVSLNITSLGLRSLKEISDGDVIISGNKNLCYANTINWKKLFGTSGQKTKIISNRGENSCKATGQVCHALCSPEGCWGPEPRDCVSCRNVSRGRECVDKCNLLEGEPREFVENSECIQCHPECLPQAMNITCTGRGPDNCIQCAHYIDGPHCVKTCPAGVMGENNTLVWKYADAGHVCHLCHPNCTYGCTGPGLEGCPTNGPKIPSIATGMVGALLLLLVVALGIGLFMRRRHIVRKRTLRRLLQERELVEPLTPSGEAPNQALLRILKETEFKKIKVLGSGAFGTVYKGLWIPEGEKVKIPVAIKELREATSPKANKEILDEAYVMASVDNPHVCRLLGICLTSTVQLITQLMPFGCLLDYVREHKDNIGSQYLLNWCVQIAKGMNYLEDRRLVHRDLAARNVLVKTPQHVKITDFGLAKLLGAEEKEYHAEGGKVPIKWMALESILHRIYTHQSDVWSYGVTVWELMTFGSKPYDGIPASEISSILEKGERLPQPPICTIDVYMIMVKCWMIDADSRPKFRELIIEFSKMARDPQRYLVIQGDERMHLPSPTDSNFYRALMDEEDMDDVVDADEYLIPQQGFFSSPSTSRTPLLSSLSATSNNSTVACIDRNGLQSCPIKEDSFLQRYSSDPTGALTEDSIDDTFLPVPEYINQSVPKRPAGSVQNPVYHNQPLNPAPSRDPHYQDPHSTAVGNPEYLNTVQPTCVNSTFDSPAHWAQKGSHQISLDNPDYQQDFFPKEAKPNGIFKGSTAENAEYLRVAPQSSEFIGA", "assay": "compounds binding epidermal growth factor receptor – biochemical, small-molecule microarray, 635 nm fluorescence, primary screen (AID 1104);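 note: score merges 667 nm emission intensity with spot signal to noise over triplicate slides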", "conditions": "EGFR binding, higher = more signal"}
{"smiles": "C=CCC(OC(C)=O)[C@@H]1[C@@H](N(Cc2cccc3ccccc23)C(=O)c2ccc(-c3ccccc3)cc2)c2cc(OCCCO)ccc2N1C(=O)c1ccc(-c2ccccc2)cc1", "note": "(stereo partly specified)", "composite z-score": -0.151}
{"smiles": "COC(=O)[C@@]1(Cc2ccc(F)cc2)[C@H]2c3cc(C(=O)N(C)C)n(Cc4c(CO)[nH]cc(C)c4=O)c3C[C@H]2CN1C(=O)c1ccccc1", "composite z-score": 0.0656}
{"smiles": "CN(C)C(=O)[C@]1(CCS(=O)(=O)c2ccccc2)N=C(c2ccc(OCCCO)cc2)O[C@@H]1c1ccccc1", "composite z-score": -0.0269}
{"smiles": "CC(C)OC(=O)CC(=O)CC(O)c1ccc([N+](=O)[O-])cc1", "note": "(stereo unspecified)", "composite z-score": -0.41}
{"smiles": "CCN(CC)c1ccc(N2CC=CC34O[C@@H]5/C=C\\CCC(C)OC(=O)C5[C@H]3C(=O)N(C(C)CO)[C@@H]4C2=O)cc1", "note": "(stereo partly specified)", "composite z-score": -0.455}
{"smiles": "Cc1ccc(C(C)CC(O)C2C=CC3C(=O)N(c4ccccc4)C(=O)C3N2Nc2ccc(C#N)cc2)o1", "note": "(stereo unspecified)", "composite z-score": 0.202}
{"smiles": "Cc1ccc(F)cc1S(=O)(=O)N[C@@H]1CCN(Cc2cccc3[nH]ccc23)C1", "composite z-score": 0.719}
{"smiles": "O=C1C2C=CC(C(O)c3ccco3)N(Nc3ccccc3)C2C(=O)N1c1ccccc1", "note": "(stereo unspecified)", "composite z-score": -0.616}
{"smiles": "CCOC(=O)C1=CCC(c2ccco2)N(S(=O)(=O)c2ccc(C)cc2)C1", "note": "(stereo unspecified)", "composite z-score": 0.422}
{"smiles": "O=C(NCCN1CCOCC1)[C@@H]1c2ccccc2C(=O)N(Cc2ccccc2)[C@H]1c1ccc(CO)cc1", "composite z-score": -1.81}
{"smiles": "CCOC(=O)C1=C[C@@H](c2ccccc2)N(S(=O)(=O)c2ccc(C)cc2)[C@H]1c1ccccc1", "composite z-score": 0.0794}
{"smiles": "COCCOC(=O)N1C(=O)[C@@]2(c3cc(C#Cc4ccc(OC)cc4)ccc31)[C@H](c1ccc(OCCO)cc1)N1[C@H](c3ccccc3)[C@H](c3ccccc3)OC(=O)[C@H]1[C@@H]2C(=O)Nc1nc2ccccc2s1", "composite z-score": 0.397}
{"smiles": "[N-]=[N+]=Nc1ccccc1C[C@]1(C(=O)O)N=C(c2ccc(OCCCO)cc2)O[C@H]1c1ccccc1N=[N+]=[N-]", "composite z-score": 0.342}
{"smiles": "CC=CC(O)C1C=CC2C(=O)NC(=O)C2N1Nc1ccccn1", "note": "(stereo unspecified)", "composite z-score": 0.673}
{"smiles": "CCOC(=O)C1=C[C@@H](C(C)(C)C)N(S(=O)(=O)c2ccc(C)cc2)[C@H]1c1ccccc1", "composite z-score": 0.591}
{"smiles": "COC(=O)[C@@]1(Cc2ccc(F)cc2)[C@H]2c3cc(C(=O)N4CCCC4)n(CC4CC4)c3C[C@H]2CN1C(=O)c1ccccc1", "composite z-score": 0.915}
{"smiles": "CO[C@H]1O[C@H](CO)[C@@H](OC(=O)Nc2ccc(C#N)cc2)[C@@H]2OC(=O)[C@H](Cc3cccc(Br)c3)C/C=C/C[C@@H](Cc3cccc(Br)c3)C(=O)O[C@@H]12", "composite z-score": 0.223}
{"smiles": "COC(=O)[C@@]1(Cc2ccccc2)[C@H]2c3cc(C(=O)N(C)C)n(CCn4cc([N+](=O)[O-])nc4C)c3C[C@H]2CN1C(=O)c1ccccc1", "composite z-score": 0.355}
{"smiles": "Cc1ccc(N2C(=O)c3ccccc3[C@](C)(C(=O)NCc3ccccc3)[C@@H]2c2ccc(CO)cc2)nc1", "composite z-score": -0.219}
{"smiles": "COC(=O)[C@@]1(Cc2ccc(F)cc2)[C@H]2c3cc(C(=O)N4CCCC4)n(C)c3C[C@H]2CN1C(=O)c1ccccc1", "composite z-score": -0.372}
{"smiles": "CC(C)C(=C=CC[C@@H](O)c1cccc(OCCO)c1)C[C@@H](O)c1ccccn1", "composite z-score": -0.604}
{"smiles": "O=C(O)[C@H]1C[C@H]2C(=O)N[C@@H](Cc3ccccc3)C(=O)N2[C@H]1c1cccc(OCCO)c1", "composite z-score": 0.391}
{"smiles": "COc1ccc([Si](C)(C)[C@@H]2[C@@H](CC(=O)N3Cc4ccccc4C[C@H]3CO)O[C@]3(C(=O)N(Cc4ccc(N5CCC5=O)cc4)c4ccccc43)[C@H]2C)cc1", "composite z-score": 0.744}
{"smiles": "Cc1ccc([C@H]2C(C(=O)O)=C[C@@H](C(C)(C)C)N2S(=O)(=O)c2ccc(C)cc2)cc1", "composite z-score": 0.0496}
{"smiles": "CN1C(=O)[C@@]2(Cc3ccccc3)N=C(c3ccc(OCCCO)cc3)O[C@H]2c2ccccc21", "composite z-score": 0.261}
{"smiles": "COCCCNC(=O)[C@@]1(Sc2ccc(C)cc2)CC(=O)N(C(C)C)[C@@H]1c1ccc(CO)cc1I", "composite z-score": -0.839}
{"smiles": "CC(C)C(=C=CC[C@@H](O)c1cccc(OCCO)c1)C[C@@H](O)COCc1ccccc1", "composite z-score": -0.208}
{"smiles": "COC(=O)[C@@]1(Cc2ccccc2)[C@H]2c3cc(C(=O)N4CCCC4)n(CCSCCO)c3C[C@H]2CN1C(=O)c1ccccc1", "composite z-score": -0.0631}
{"smiles": "CCOC(=O)C1=C[C@@H](C(C)(C)C)N(S(=O)(=O)c2ccc(C)cc2)[C@H]1c1cccc(Cl)c1", "composite z-score": 0.427}
{"smiles": "C=C[C@H](C)[C@H](OC(=O)Nc1ccc(OC)cc1)c1ccc(OCCO)cc1", "composite z-score": -2.13}
{"smiles": "C[C@]1(C(=O)O)c2ccccc2C(=O)N(Cc2ccc(OC(F)(F)F)cc2)[C@H]1c1ccc(CO)cc1", "composite z-score": -0.409}
